# The supplement of paper PMC6555819
# Tested on: RARb:RXRa (NR concentration 270 nM, RXRa partner concentration 90 nM)
# Assay: PBM binding z-score (relative to random genomic background probes); higher = stronger binding; sequences stand for … in GC…GCGATTGACAGCGTAGAATGAAGG
# In short: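 Binding z-scores were set against random background probes. The data came from custom Agilent 4×180K protein-binding microarrays carrying double-stranded probes with 34-nt variable regions, incubated 1 h with ligand-free nuclear receptor dimers. Partner-specific antibodies detected binding, and scanned fluorescence was regression-normalized.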
row,Sequence,PBM binding z-score
1,TCTCGGAGGACACGATGGTCAGAGCTTTCCAGAG,1.51
2,GCTTACGGATCAAAGGTTATAGCATGAATAGAAT,1.42
3,CTACCAAGGTGAACAAGGTCGTCGATTACTATTC,2.27
4,AATACAGGGTCATCGTAGGCCAGTGTACGCACAG,4.35
5,CCTGCTAGGTCATGGTCAGATAATCTACAGTATG,3.92
6,CGAACTAGGTCAAAGGTCAAAGTCGAGCCAACCA,5.51
7,AATACAGGGTCATTGTAGGCCAGAGTACGCACAG,4.19
8,AGAATGAGGTTATACGTAGATCAGGGATGAAAGT,1.44
9,ATCGAAAGGTCGAGGTGAGTTTAGAGAAAGGGAA,4.26
10,TGAATGAGGTGATAAGATCAGGGAACGTTGCAAA,0.351
11,ATCGAAAGGTCGAAGGTTAGTATACCCACCCGAA,3.76
12,TCATATAGGTAAAGGGTGAAAGTCGGTGTGGTAA,1.46
13,CCTTACGGGTCAAGGTTATAGCGCGGGTGGTACG,4.29
14,CATCCAAGGTCAGAGAGGTCAGTGAATGCCGAGT,5.38
15,CCTTACGGGGCACTGACAGGTTATAGCATTTGGA,1.03
16,TGAATGAGGTTAAAAATCAGGGAACGTGGCGTCG,1.32
17,TTACCAAGGTGAAAGGTTGTTGATGCACGCCTTG,1.63
18,CCTAGCAGGCCCGGGTCACTCAAGCATTTCGCTT,1.63
19,AGTCAAAGTTCACCAGGTAACGTAAGATTCAGCT,5.18
20,TCTTGTAGATCAAGCCGGTTAAGAAAGCCTGAGT,0.123

row,Sequence,PBM binding z-score
1,TCGAGTAGGTTAGGGGCCTTCAGAATGGCGTCGA,0.24
2,GCTGGGAGGACAAGGTCAGAGCTTTGTCCGTAGA,3.41
3,CCTTAAGGGTCAAGGTTATAGCACGGGTGGTACG,5.4
4,GCGAGCAGGCCATTTGGGTCACTCAATGACGGGC,1.69
5,CGAACTAGGTCATCTAGGACAGTGAATACATTGA,3.92
6,CCAGACAGGTGAAAGGTACCTCAGTCTGGTACGC,0.786
7,GCAGACAGGTAAAACGCAGGTAACTCAGGGTGGC,-0.486
8,CCTCGCAGGCCAATCTGGGTCACTCAAGGCTTGA,1.67
9,GGAACGAGGGCATTCTAGTTGATAGCATGGCGAT,1.58
10,CCTACTAGGCCATTCAGAGGTCATTGATCATATG,3.45
11,AGAACGACGGCACGCTGAGTTGATAGCAGAGTAG,-0.524
12,TCTGCTAGGTTAGTTGGTCAGCTAACGAGCTGCC,0.525
13,ATCTCTAGGTAACAAGTTCAGTGTAAGAGAGGAC,1.78
14,ATCGAAAGGTCGTGAGGTGAGTAGACAGAAAGGC,3.9
15,CCTACTGGGCCACGAAAGCTCATTGATTCAGTGA,-0.0436
16,AGAACGAGGGCAATGAGTTGATGGCACGGGTGGC,1.99
17,CCTACTGGGCCAAGGTTATTGATCAGTCAAAGCA,0.659
18,CCTTACGGGTCAAGGTTTTAGCACGGGTGGTACG,4.2
19,TCTTGTAGACCAATAGAGGTTAAGAAAGTGCGCT,1.01
20,ACAGACAGGTGAGTGAAGGTAACTTAGCTGGACG,0.486
